“And” between values parts separate entries of the source, which are not always exact repeats. Equal entries are not always repeated. Results filed as inconclusive are left out. A call without a number means that no potency is given here. A structure can be active in one record and inactive in another. The source made the active and inactive calls. Unless noted, calls follow the shape of the full dose curve.
Key:
[1] = Nuclear factor erythroid 2-related factor 2/antioxidant responsive element (Nrf2/ARE) small molecule agonists: qHTS cell viability counter screen in human keratinocytes (AID 1919968; active = well fitted cell-killing curve with a large enough effect in the repeat runs; also: nearly all actives have a fitted effect of over 55% in size; also: potency is read from the fitted curve at half-maximal effect)
In short: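 Cytotoxicity was multiplexed with the Nrf2/ARE luciferase assay in the same wells. Stably transfected HaCaT keratinocytes were treated with test compounds for 23 h at 37 C. Cell viability was then measured by CellTiter-Fluor fluorescence.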

[2] = Nuclear factor erythroid 2-related factor 2/antioxidant responsive element (Nrf2/ARE) small molecule agonists: luciferase reporter gene qHTS assay in human keratinocytes (AID 1919969); also: nearly all actives have a fitted effect of over 35% in size
[3] = target: Gonadotropin-releasing hormone receptor (Homo sapiens) (UniProt P30968); test: Human gonadotropin-releasing hormone receptor (GnRHR) small molecule agonists, calcium flux assay in GnRHR-HEK293 cells (AID 1920063); also: nearly all actives have a fitted effect of over 35% in size
In short: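 Agonist activity was measured as intracellular calcium flux in HEK293 cells engineered to stably express human GnRHR. After dye loading for 1 hour at 37 C, compounds in DMSO were added and fluorescence was followed for 3 minutes.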

[4] = p53 small molecule agonists, cell-based qHTS assay with human liver microsomes (AID 1963577)
In short: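 p53RE-bla cells, 4,000/well, compound added after 5 h, with human liver microsomes 0.5 mg/mL and NADPH 0.5 mg/mL final; 16 h at 37 C, then LiveBLAzer 2 h RT, fluorescence.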

[5] = p53 small molecule agonists, cell-based qHTS assay with human liver microsomes: qHTS cell viability counter screen (AID 1963579); also: nearly all actives have a fitted effect of over 45% in size; also: potency is read from the fitted curve at half-maximal effect
In short: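 p53RE-bla cells, 4,000/well, dosed 5 hours after plating, with human liver microsomes (0.5 mg/mL final) plus NADPH (0.5 mg/mL final), 16 hours at 37 C. Viability read as CellTiter-Glo luminescence after 30 min at room temperature.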

[6] = p53 small molecule agonists, cell-based qHTS assay: qHTS cell viability counter screen (AID 1963581); also: nearly all actives have a fitted effect of over 45% in size; also: potency is read from the fitted curve at half-maximal effect
In short: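 Viability was counter-screened in parallel with the p53 agonist reporter by measuring intracellular ATP luminescence in the same HCT-116 p53RE-bla wells after 16 h compound treatment at 37 C.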

[7] = p53 small molecule agonists, cell-based qHTS assay (AID 1963582; active = well fitted activation curve with a large enough effect in the signal ratio in the repeat runs, not every such curve was filed as active; the % refers to the signal ratio)
In short: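 Cells carrying a p53-responsive bla reporter are treated with test compounds for 16 h at 37 C; beta-lactamase activity is then detected with LiveBLAzer B/G FRET substrate after 2 h at room temperature.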

[8] = target: 5-hydroxytryptamine receptor 2A (Homo sapiens) (UniProt P28223); test: 5-hydroxytryptamine receptor 2A (HTR2A) small molecule agonists, cell-based qHTS assay (AID 1963587); also: nearly all actives have a fitted effect of over 30% in size
In short: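 Kinetic calcium-flux fluorescence (2 min, 1 sec intervals) after compound addition in agonist mode. HTR2A-CHO cells were cultured 18 h, then dye-loaded 1 h at 37 C.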

[9] = target: Muscarinic acetylcholine receptor M1 (Homo sapiens) (UniProt P11229); test: Cholinergic receptor muscarinic 1 (CHRM1) small molecule antagonists, cell-based qHTS assay (AID 1963588); also: nearly all actives have a fitted effect of over 40% in size; also: potency is read from the fitted curve at half-maximal effect
In short: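 Compounds were tested at 15 concentrations in three independent runs. Dye-loaded CHRM1-CHO cells were exposed 5 min at room temperature before stimulation by acetylcholine added at 50nM. Intracellular calcium was read kinetically on FDSS for 3 min.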

[10] = target: Muscarinic acetylcholine receptor M1 (Homo sapiens) (UniProt P11229); test: Cholinergic receptor muscarinic 1 (CHRM1) small molecule agonists, cell-based qHTS assay (AID 1963589); also: nearly all actives have a fitted effect of over 35% in size
In short: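 Cells were plated and incubated 18 h at 37 C/5% CO2, loaded with calcium dye for 1 h at 37 C, then treated with compounds in DMSO. Fluorescence was recorded kinetically at 1 sec intervals.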

[11] = cAMP Responsive Elements (CRE) small molecule agonists, cell-based qHTS assay (AID 1963590)
In short: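 Cells carrying a CRE-driven beta-lactamase reporter (HEK 293T) are seeded, incubated overnight (18 h), and treated with test compounds for 3 h at 37 C; reporter activity is then detected with a FRET substrate after 2 h at room temperature.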

[12] = cAMP Responsive Elements (CRE) small molecule antagonists, cell-based qHTS assay (AID 1963591; active = well fitted inhibition curve with a large enough effect in the signal ratio in the repeat runs, not every such curve was filed as active; the % refers to the signal ratio)
In short: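 Cells (CRE-bla HEK 293T, DMEM with 10% dialyzed FBS and 25 mM HEPES) are seeded and incubated 18 h. Compounds are added with NKH477 agonist at 0.25 uM final for 3 h, then FRET substrate for 2 h.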

[13] = target: Beta-2 adrenergic receptor (Homo sapiens) (UniProt P07550); test: Adrenergic beta2 receptor (ADRB2) small molecule antagonists, cell-based qHTS assay (AID 1963592); also: series mostly up to about 92 µM; nearly all actives have a fitted effect of over 50% in size
In short: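 Assay format: CHO-ADRB2 cells, 18-20hr seeding at 37C/5% CO2, then compound plus 1nM isoproterenol agonist mix for 0.5hr RT. Homogeneous time-resolved fluorescence cAMP detection after 1hr, expressed as 665/615 nm ratio.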

[14] = target: Beta-2 adrenergic receptor (Homo sapiens) (UniProt P07550); test: Adrenergic beta2 receptor (ADRB2) small molecule agonists, cell-based qHTS assay (AID 1963593);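 also: CHO cells stably overexpressing human ADRB2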
In short: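 CHO cells stably over-expressing ADRB2 were plated overnight at 37C, then dosed with compounds plus a stimulation mix containing 100uM IBMX and 25uM Ro-20-1724 for 0.5hr at room temperature. cAMP was measured by HTRF competition, 1hr.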

[15] = target: D(2) dopamine receptor (Homo sapiens) (UniProt P14416); test: Dopamine D2 receptor (DRD2) small molecule agonists, cell-based qHTS assay (AID 1963594); also: nearly all actives have a fitted effect of over 35% in size
In short: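 cAMP accumulation in DRD2-HEK293 cells measured by HTRF after 1 h detection; compounds added 10 min before NKH477 (200nM […]) forskolin-analogue stimulation, 30 min at room temperature, with Ro20-1724 present at 0.1 mM final.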

[16] = p53 small molecule agonists, cell-based qHTS assay with rat liver microsomes: qHTS cell viability counter screen (AID 1963580); also: nearly all actives have a fitted effect of over 45% in size; also: potency is read from the fitted curve at half-maximal effect
In short: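 Rat liver microsome (0.5 mg/mL final) and NADPH (0.5 mg/mL final) co-incubation with compounds for 16 h at 37 C on HCT-116 p53RE-bla cells; cytotoxicity taken from intracellular ATP luminescence.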

[17] = target: 5-hydroxytryptamine receptor 2A (Homo sapiens) (UniProt P28223); test: 5-hydroxytryptamine receptor 2A (HTR2A) small molecule antagonists, cell-based qHTS assay (AID 1963586); also: nearly all actives have a fitted effect of over 45% in size
In short: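 CHO cells stably expressing human HTR2A were plated for 18 h at 37 C, then loaded with calcium dye for 1 h. Compounds were preincubated 5 min at room temperature before DOI (4 nM solution) was added. Kinetic fluorescence was read for 3 min.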

[18] = target: D(2) dopamine receptor (Homo sapiens) (UniProt P14416); test: Dopamine D2 receptor (DRD2) small molecule antagonists, cell-based qHTS assay (AID 1963595; active = well fitted inhibition curve with a large enough effect in the signal ratio in the repeat runs, with a control signal flat; the % refers to the signal ratio)
In short: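 HEK293 cells stably expressing DRD2 were preincubated with 0.1 mM Ro20-1724, then with compound for 10 min at room temperature. Cells were stimulated with 200 nM NKH477 plus 12 nM quinpirole for 30 min, and cAMP was read by HTRF.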

[19] = p53 small molecule agonists, cell-based qHTS assay with rat liver microsomes (AID 1963578)
In short: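 p53RE-bla cells, 4,000/well, pre-incubated 5 h, then given compounds plus rat liver microsomes (0.5 mg/mL final) and NADPH (0.5 mg/mL final). Incubation 16 h at 37 C; beta-lactamase reporter read by LiveBLAzer fluorescence after 2 h at room temperature.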

Muscarinic acetylcholine receptor M1 (Homo sapiens), sequence (P11229 whole entry, looked up): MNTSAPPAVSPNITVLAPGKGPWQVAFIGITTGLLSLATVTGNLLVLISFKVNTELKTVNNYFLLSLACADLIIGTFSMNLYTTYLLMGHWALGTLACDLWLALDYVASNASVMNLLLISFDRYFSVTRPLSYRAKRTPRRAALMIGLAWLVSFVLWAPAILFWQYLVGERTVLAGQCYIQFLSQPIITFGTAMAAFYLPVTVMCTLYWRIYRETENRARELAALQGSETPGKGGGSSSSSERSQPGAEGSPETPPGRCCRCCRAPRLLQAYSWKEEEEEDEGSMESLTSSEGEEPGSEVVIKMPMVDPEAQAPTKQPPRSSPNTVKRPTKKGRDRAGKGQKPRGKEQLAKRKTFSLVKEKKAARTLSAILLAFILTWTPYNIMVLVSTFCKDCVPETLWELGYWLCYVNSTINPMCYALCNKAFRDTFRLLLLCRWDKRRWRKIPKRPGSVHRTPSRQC
5-hydroxytryptamine receptor 2A (Homo sapiens), sequence (P28223 whole entry, looked up): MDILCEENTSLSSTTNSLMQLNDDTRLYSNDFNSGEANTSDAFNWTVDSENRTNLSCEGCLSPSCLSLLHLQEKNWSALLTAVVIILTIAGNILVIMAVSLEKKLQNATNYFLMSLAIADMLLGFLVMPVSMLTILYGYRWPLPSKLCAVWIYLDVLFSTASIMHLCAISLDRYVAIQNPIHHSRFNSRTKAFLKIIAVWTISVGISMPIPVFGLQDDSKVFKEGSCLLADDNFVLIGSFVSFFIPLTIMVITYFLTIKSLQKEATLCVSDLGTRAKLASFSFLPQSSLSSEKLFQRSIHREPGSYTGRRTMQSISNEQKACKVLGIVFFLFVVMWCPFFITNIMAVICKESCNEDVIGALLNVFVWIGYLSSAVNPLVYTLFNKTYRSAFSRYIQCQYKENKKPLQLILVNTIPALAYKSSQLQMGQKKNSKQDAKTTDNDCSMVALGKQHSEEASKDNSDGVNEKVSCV
Beta-2 adrenergic receptor (Homo sapiens), sequence (P07550 whole entry, looked up): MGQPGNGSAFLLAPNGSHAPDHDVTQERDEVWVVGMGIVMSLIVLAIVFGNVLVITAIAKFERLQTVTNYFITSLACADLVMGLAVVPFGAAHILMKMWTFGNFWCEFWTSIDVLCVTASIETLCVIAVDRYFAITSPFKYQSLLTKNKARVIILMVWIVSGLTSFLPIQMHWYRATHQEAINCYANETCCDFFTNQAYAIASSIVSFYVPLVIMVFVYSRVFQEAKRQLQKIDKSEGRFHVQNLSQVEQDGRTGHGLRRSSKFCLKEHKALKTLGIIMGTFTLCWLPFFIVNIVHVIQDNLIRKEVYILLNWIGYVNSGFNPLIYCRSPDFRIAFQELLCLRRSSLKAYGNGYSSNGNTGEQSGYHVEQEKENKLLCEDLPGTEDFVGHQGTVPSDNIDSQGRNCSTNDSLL
D(2) dopamine receptor (Homo sapiens), sequence (P14416 whole entry, looked up): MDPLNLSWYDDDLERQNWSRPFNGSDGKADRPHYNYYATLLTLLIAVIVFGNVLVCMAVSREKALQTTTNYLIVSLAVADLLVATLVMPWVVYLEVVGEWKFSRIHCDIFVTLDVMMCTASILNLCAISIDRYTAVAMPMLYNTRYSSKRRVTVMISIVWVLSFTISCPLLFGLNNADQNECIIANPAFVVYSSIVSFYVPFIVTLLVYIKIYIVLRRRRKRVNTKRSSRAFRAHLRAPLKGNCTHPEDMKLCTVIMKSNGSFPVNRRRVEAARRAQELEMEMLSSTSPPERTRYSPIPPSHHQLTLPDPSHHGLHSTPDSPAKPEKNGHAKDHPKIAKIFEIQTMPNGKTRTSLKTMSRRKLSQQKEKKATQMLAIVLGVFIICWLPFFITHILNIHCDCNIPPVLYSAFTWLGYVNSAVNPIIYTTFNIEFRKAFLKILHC
Gonadotropin-releasing hormone receptor (Homo sapiens), sequence (P30968 whole entry, looked up): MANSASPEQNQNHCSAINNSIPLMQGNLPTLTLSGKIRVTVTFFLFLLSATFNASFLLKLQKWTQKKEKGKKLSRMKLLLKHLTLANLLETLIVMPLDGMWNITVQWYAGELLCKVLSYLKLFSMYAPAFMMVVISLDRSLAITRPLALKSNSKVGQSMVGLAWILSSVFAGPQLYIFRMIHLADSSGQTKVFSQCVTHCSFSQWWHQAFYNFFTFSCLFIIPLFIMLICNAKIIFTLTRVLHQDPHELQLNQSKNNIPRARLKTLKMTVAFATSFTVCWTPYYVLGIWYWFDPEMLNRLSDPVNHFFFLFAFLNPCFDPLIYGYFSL

Compound	Potency [1]	Potency [2]	Potency [3]	Potency [4]	Potency [5]	Potency [6]	Potency [7]	Potency [8]	Potency [9]	Potency [10]	Potency [11]	Potency [12]	Potency [13]	Potency [14]	Potency [15]	Potency [16]	Potency [17]	Potency [18]	Potency [19]
CNC(=O)Oc1ccccc1OC(C)C	inactive	inactive	inactive	inactive	inactive	inactive	inactive	inactive	inactive	inactive	inactive	inactive	inactive	inactive	inactive	–	–	–	–
CC12CC1(C)C(=O)N(c1cc(Cl)cc(Cl)c1)C2=O (stereo unspecified)	inactive	inactive	inactive	inactive	inactive	inactive	inactive	inactive	inactive	inactive	inactive	inactive	inactive	inactive	inactive	inactive	inactive	inactive	–
CCOP(=O)(O)OCC (tested in a mixture with another compound)	inactive and 24.1 µM (active)	inactive	inactive	–	inactive and 36.1 µM (active)	inactive and 28.6 µM (active)	–	–	inactive and 1.48 µM (active)	–	inactive	inactive	inactive	inactive	inactive	inactive and 36.1 µM (active)	inactive	inactive	–
Clc1cccc(C(Cl)(Cl)Cl)n1	inactive	inactive	inactive	inactive	–	inactive	–	inactive	inactive	inactive	inactive	inactive	inactive	inactive	inactive	inactive	inactive	inactive	inactive
[O]=[Cr](=[O])([OH])[O][Cr](=[O])(=[O])[OH]	30.9 µM (active) and 61 µM (active)	inactive	inactive	inactive	40.7 µM (active)	18.4 µM (active)	–	–	inactive	inactive	inactive	–	–	–	inactive	–	–	inactive	inactive
CCCCCCC1CCOC1=O (stereo unspecified)	inactive	inactive	inactive	inactive	inactive	–	inactive	–	inactive	inactive	inactive	inactive	inactive	–	inactive	inactive	inactive	inactive	inactive
Clc1ccc(C(Cl)(Cl)Cl)cn1	inactive	inactive	inactive	inactive	inactive	–	inactive	inactive	inactive	inactive	inactive	–	inactive	inactive	inactive	–	inactive	inactive	inactive
BrCCc1ccccc1	inactive	inactive	inactive	inactive	inactive	inactive	inactive	inactive	inactive	inactive	inactive	inactive	inactive	inactive	inactive	inactive	inactive	inactive	–

Source: PubChem BioAssay (Tox21)
